Activity calls are given as the source filed them.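 How the source made its calls: active means potency under 20 µM; inactive means the rest.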
assay: High Content Assay for Compounds that inhibit the Assembly of the Perinucleolar Compartment:Cell Migration; conditions: PC3M cell invasion in 3D collagen microchannel, Hoechst imaging
Excerpt: The perinucleolar compartment (PNC) is a non-membrane-bound nuclear subdomain that is associated with but structurally distinct from the nucleolus. The PNC is a heritable trait, in which the number of PNCs per cell in daughter cells often mimics that of their mother cells. The PNC is heterogeneous in shape, is stable through interphase, disassembles during mitosis, and reassembles in early G1. The PNC is concentrated with newly synthesized RNA polymerase III (pol III) RNAs (MRP RNA, RNAse P H1 RNA, hY RNAs[hY1, 2, 5], Alu RNA, and SRP [7SL] RNA) and RNA binding proteins (nucleolin, PTB, CUG-BP, KSRP, Raver1, Raver2, and Rod). […] In collaboration between Sui Huang from Northwestern University and the NCGC, a high content assay was developed and screened. The hits were then tested in follow-up assays. High-content tumor cell migration assays in 3-dimensional extracellular matrices are powerful tools for modeling and understanding the biology of this critical step in the process of metastasis. However, most of the available methods are not amenable to the throughput required by studies of comparative pharmacology or small scale screening. For this reason, we worked with BellBrook Labs(R) to test our compounds in their automated high-content tumor cell invasion assays.[35] A standard screening-sized plate with an array of embedded microchannels was designed and constructed from common thermoplastics. NIH Chemical Genomics Center [NCGC] NIH Molecular Libraries Probe Centers Network [MLPCN] MLPCN Grant: MH082371 Assay Submitter (PI): Sui Huang, Northwestern University, Feinberg School of Medicine, Cell and Molecular Biology, Chicago, Illinois.
PC3M cells were tested for invasion through 3D fibrillar collagen in the Iuvo Single Microchannel Plate, in the presence of varying levels of test compounds. Channels were prefilled with 820 nL of 3-dimensional type I collagen at 1 mg/mL, through the input port. Following gelation, 2,000 PC3M cells were seeded into the output port using growth media (RPMI + 10% FBS with antibiotics) in a volume of 5 microL. Cells were incubated in a 37 masculineC incubator inside a humidified container to control evaporation (Bioassay dish, Corning). Media including test compounds was changed daily for 5 days. At the end of the assay, cells were fixed and stained with Hoechst 33342, then imaged with 4x objective under epifluorescence. Under these conditions, we can reliably identify cells across the 140 microm height range of the microchannel. Test compounds were serially diluted by a factor of 3, to produce 10 concentrations ranging from 50 or 100 microM to 2.5 nM.

Structure (SMILES) | Potency | outcome
CCN(CC)C(=O)N1c2ccccc2C=Cc2ccccc21 | 2.1 µM (active) | –
CSc1nnc2c3ccccc3n(CCc3ccccc3)c2n1 | 4.3 µM (active) | –
Cc1oc(-c2ccccc2Cl)nc1CSCC(=O)N1CCCC1 | 6.2 µM (active) | –
Cc1c(NC(=O)COC(=O)c2cc(-c3ccc(-c4ccccc4)cc3)nc3ccccc23)c(=O)n(-c2ccccc2)n1C | 0.117 µM (active) | –
COc1ccc(-c2nc(NC(=O)c3n[nH]c(=O)c4ccccc34)sc2C)cc1 | 3.8 µM (active) | –
COC(=O)c1c(-c2ccccc2)csc1NC(=O)c1c(-c2ccccc2)noc1C | – | inactive
COc1ccc(-n2c(SC(C)C(=O)Nc3ncc(Cl)cc3Cl)nc3ccccc32)cc1 (stereo unspecified) | – | inactive
O=C(Nc1cccnc1)c1cccs1 | 1.6 µM (active) | –
N=c1c2c(-c3ccccc3)c(-c3ccccc3)n(Cc3ccccc3)c2ncn1CCCO | 11.5 µM (active) | –
CCOC(=O)Cn1c(-c2nonc2NC(=O)c2ccccc2F)nc2ccccc21 | – | inactive
CN1c2ccccc2C(C)(C)C12CC(c1ccc(Cl)c(S(=O)(=O)N3CCCC3)c1)=NO2 (stereo unspecified) | 3.2 µM (active) | –

— PubChem BioAssay AID588722 (National Center for Advancing Translational Sciences (NCATS), 2011)
